# The full ranking holds about 33,000 sequences; the median of “e-score” is about -0.038, and the highest 2% start at about 0.33. What follows is part of a selection rich in the highest values, with near analogues and random picks from the rest.
# Molecular target: T1, GST-Rok-C97-191 (Bacillus subtilis subsp. subtilis str. …, UniProt O34857 97-191)
# T1 sequence: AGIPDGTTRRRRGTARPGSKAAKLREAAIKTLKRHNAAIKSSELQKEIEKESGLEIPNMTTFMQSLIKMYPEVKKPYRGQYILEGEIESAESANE
# Assay: protein binding microarray; Rok is a gene silencer of Bacillus subtilis; high values mean tight binding
# Conditions: protein: recombinant; tags: GST (pTH5325, pDEST15-Magic modified); dsDNA, one strand shown
# Outline: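 Each has a 25-mer constant primer and a 35-mer variable part from a de Bruijn sequence of order 10, covering every non-palindromic 8-mer at least 32 times (palindromic 16). Preference for each 8-mer is given as a rank-based, unitless enrichment score (E-score). Its range runs from 0.5 (most favored) to −0.5 (most disfavored).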
row,Sequence,binding signal
1,CAATATAA,0.295 E-score
2,ACTATCGA,0.348 E-score
3,GCACTATA,0.0612 E-score
4,CCAAGTTC,-0.0242 E-score
5,CACTACTC,-0.0277 E-score
6,ATACCATC,0.0328 E-score
7,CGTAGGCA,-0.0837 E-score
8,CGAGTGTC,-0.0337 E-score
9,GGTAGTTA,0.4 E-score
10,CTTTTGTA,0.241 E-score
11,AGTCTATC,-0.0937 E-score
12,AAATACGG,0.213 E-score
13,CGTAGCTA,0.289 E-score
14,TCGTTTAA,0.00225 E-score
15,ACGGTAGA,0.318 E-score
16,GGGCATAC,-0.0596 E-score
17,TGAGAAAA,0.154 E-score
18,CTTAAAGA,-0.126 E-score
19,CAAATTTA,0.31 E-score
20,ACTACGAT,0.362 E-score
21,AGAAATTA,0.344 E-score
22,CGACATGC,-0.104 E-score
23,TAAGTGCA,0.0583 E-score
24,CGCGCTAC,-0.0357 E-score

row,Sequence,binding signal
1,AGCAATTG,0.332 E-score
2,TACTAGTA,0.433 E-score
3,ATATATCG,0.366 E-score
4,ACGTACTC,0.0226 E-score
5,AACTAGCT,0.342 E-score
6,AGTACTGG,0.0209 E-score
7,GGACAGAC,-0.0976 E-score
8,ATATGTTA,0.331 E-score
9,ATAACTAT,0.383 E-score
10,GATAGAGC,-0.0336 E-score
11,CTATATCC,0.17 E-score
12,CGATAGTC,-0.0434 E-score
13,AAGCTGAT,-0.0275 E-score
14,AAATATAC,0.401 E-score
15,AAAATATA,0.399 E-score
16,AAAGTCTC,0.0451 E-score
17,CTATACTA,0.301 E-score
18,CAACCATC,-0.0304 E-score
19,AAATTTGT,0.33 E-score
20,GCCCTGTA,-0.192 E-score
21,AGCCATTG,-0.0954 E-score
22,TGATAGAA,0.385 E-score
23,ATGTATTA,0.301 E-score
24,ATGGAAAG,-0.0465 E-score

row,Sequence,binding signal
1,CTAGTTGC,0.23 E-score
2,CATGTCCG,0.0905 E-score
3,AACCGGTT,0.0733 E-score
4,AAATTTGA,0.0368 E-score
5,GTTTTCTA,0.256 E-score
6,CGTATCAA,0.0404 E-score
7,AAGTAGCA,0.259 E-score
8,CATATAGA,0.144 E-score
9,AATTCTAA,0.286 E-score
10,ATAATTCA,0.245 E-score
11,ATACTACA,0.388 E-score
12,AATCGACC,-0.0453 E-score
13,CAGTATTA,0.188 E-score
14,CGCCAGCG,-0.123 E-score
15,AACTAACG,0.263 E-score
16,GATGCAGC,-0.0978 E-score
17,AATGGTAG,0.441 E-score
18,AAAGTAGG,0.262 E-score
19,CCAGGTAG,0.0315 E-score
20,AGCTACCC,0.025 E-score
21,CCTATATA,0.283 E-score
22,GAACGGGA,-0.108 E-score
23,CTCTCTAC,0.064 E-score
24,GATAGTCA,0.000914 E-score

row,Sequence,binding signal
1,AGTAATAT,0.386 E-score
2,ACTGGCAT,0.00831 E-score
3,ATACTACC,0.379 E-score
4,AATAGATC,0.161 E-score
5,CTATTACC,0.312 E-score
6,CCTACAGA,0.064 E-score
7,CCTACTAG,0.18 E-score
8,CATATATC,0.279 E-score
9,TATAGTCA,0.119 E-score
10,ATACATAC,0.338 E-score
11,ATTACCTG,0.0992 E-score
12,AATAAAAT,0.33 E-score
13,CACTAGTA,0.253 E-score
14,ATACAAAT,0.337 E-score
15,TAGTTTAA,0.345 E-score
16,CTATATCA,0.185 E-score
17,GAATTATA,0.24 E-score
18,AGTAAAAC,0.246 E-score
19,AACATGTA,0.237 E-score
20,CTGGTATA,0.205 E-score
21,GCTGTTTA,0.0646 E-score
22,CCATAGCA,-0.0019 E-score
